Records with an inconclusive call do not appear. The source holds several records for some structures; these can differ, active in one and inactive in another. Calls of active or inactive are those of the source. How the source made its calls, unless noted: active means hit-call score of the fitted dose curve at least 0.9, where 1 is the maximum; inactive means score below 0.9.
Key:
[1] = read-out: Interleukin-8 (IL8), CXCL8 (gene 3576); assay: BSK_BE3C_IL8: BioMAP Diversity Plus: BE3C Assay for Interleukin-8 (IL8) Biomarker Activity (AID 2284280); conditions: primary human bronchial epithelial cells
Outline: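 ELISA read-out of IL-8 in human lung bronchial epithelial primary cell cultures, 24 h post-dosing; endpoint analysed as signal increase relative to DMSO baseline.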

[2] = read-out: Epidermal growth factor receptor (EGFR), EGFR (gene 1956); assay: BSK_BE3C_EGFR: BioMAP Diversity Plus: BE3C Assay for Epidermal growth factor receptor (EGFR) Biomarker Activity (AID 2284281); conditions: primary human bronchial epithelial cells
Outline: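 Primary human lung bronchial epithelial cells; compound, 24 h; EGFR measured by ELISA; positive-direction fit vs DMSO baseline.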

KRT18 (gene 3875) = assay: BSK_BE3C_Keratin818: BioMAP Diversity Plus: BE3C Assay for Keratin 818 Biomarker Activity (AID 2284282); conditions: primary human bronchial epithelial cells
Outline: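 Primary human bronchial epithelial cells treated 24 h; Keratin 8/18 quantified by ELISA, fit relative to DMSO. Cytotoxicity tracked in parallel cultures by sulforhodamine B total-protein staining.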

[3] = read-out: Matrix Metallopeptidase 9 (MMP9), MMP9 (gene 4318); assay: BSK_BE3C_MMP9: BioMAP Diversity Plus: BE3C Assay for Matrix Metallopeptidase 9 (MMP9) Biomarker Activity (AID 2284283); conditions: primary human bronchial epithelial cells
Outline: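 Cells were dosed, incubated 24 h, then assayed for MMP-9 by ELISA; activity was fitted upward against DMSO. The system used human lung primary bronchial epithelial cells, with SRB total-protein staining run alongside for cytotoxicity.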

[4] = read-out: Plasminogen activator inhibitor-1 (PAI1), SERPINE1 (gene 5054); assay: BSK_CASM3C_PAI1: BioMAP Diversity Plus: CASM3C Assay for Plasminogen activator inhibitor-1 (PAI1) Biomarker Activity (AID 2284284); conditions: primary human coronary artery smooth muscle cells;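 further: PAI-1 protein level measured by ELISA 24 h after dosing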
[5] = read-out: Intercellular Adhesion Molecule 1 (ICAM1), ICAM1 (gene 3383); assay: BSK_hDFCGF_ICAM1: BioMAP Diversity Plus: hDFCGF Assay for Intercellular Adhesion Molecule 1 (ICAM1) Biomarker Activity (AID 2284287); conditions: primary human foreskin fibroblasts
Outline: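 Primary human foreskin fibroblasts (hDFCGF system) dosed with chemical; ICAM-1 quantified by ELISA at 24 h relative to DMSO. Parallel SRB total-protein staining to assess overt cytotoxicity.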

[6] = read-out: TIMP metallopeptidase inhibitor 2 (TIMP2), TIMP2 (gene 7077); assay: BSK_hDFCGF_TIMP2: BioMAP Diversity Plus: hDFCGF Assay for TIMP metallopeptidase inhibitor 2 (TIMP2) Biomarker Activity (AID 2284289); conditions: primary human foreskin fibroblasts
Outline: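 Primary human foreskin fibroblasts in the hDFCGF system, dosed for 24 h; TIMP-2 level measured by ELISA, fitted in the positive direction against DMSO; cytotoxicity checked in parallel by sulforhodamine B total protein staining.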

[7] = read-out: Thrombomodulin, THBD (gene 7056); assay: BSK_LPS_Thrombomodulin: BioMAP Diversity Plus: LPS Assay for Thrombomodulin Biomarker Activity (AID 2284296); conditions: primary human HUVEC with PBMC
Outline: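 Human umbilical vein endothelial cells co-cultured with PBMC and stimulated with LPS; cell-surface thrombomodulin measured by ELISA 24 hours after compound. Gain or loss versus DMSO; cytotoxicity checked by SRB staining in parallel cultures.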

CD69, CD69 (gene 969) = assay: BSK_LPS_CD69: BioMAP Diversity Plus: LPS Assay for CD69 Biomarker Activity (AID 2284303); conditions: primary human HUVEC with PBMC
Outline: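 Human umbilical vein endothelial cells co-cultured with PBMC under LPS stimulation, chemical exposure 24 h; cell-surface CD69 measured by ELISA and fitted in the positive direction versus DMSO.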

[8] = IUF_NPC2c_oligodendrocyte_migration_120hr: Leibniz Research Institute for Environmental Medicine (IUF) 120-hour Neural Progenitor Cell Migration Assay for Oligodendrocyte Migration (NPC2c) (AID 2284297);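 further: O4-positive oligodendrocyte migration distance divided by radial glia migration distance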
Outline: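 Primary hNPC spheres migrating on extracellular matrix, exposed five days to a 7-point dilution series with solvent control. Oligodendrocyte migration was scored by high-content imaging of O4 immunostaining and expressed relative to radial glia distance.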

[9] = IUF_NPC2a_radial_glia_migration_120hr: Leibniz Research Institute for Environmental Medicine (IUF) 120-hour Neural Progenitor Cell Migration Assay for Radial Glia Migration (NPC2a) (AID 2284298)
Outline: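 In this multiplexed test, fetal hNPC spheres migrate radially on poly-D-lysine/laminin in N2 medium (37C, 5% CO2, pH 7.2-7.6) under continuous compound exposure over five days. Migration is scored at 120 h from automated Hoechst nuclear imaging.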

[10] = IUF_NPC2a_radial_glia_migration_72hr: Leibniz Research Institute for Environmental Medicine (IUF) 72-hour Neural Progenitor Cell Migration Assay for Radial Glia Migration (NPC2a) (AID 2284299)
Outline: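 Human fetal neural progenitor spheres (0.3 mm) plated on poly-D-lysine/laminin in N2 differentiation medium and exposed from day 0 at 7 concentrations; radial glia migration distance from sphere edge measured at 72 h on brightfield images, mean of four directions, vs DMSO.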

[11] = IUF_NPC2b_neuronal_migration_120hr: Leibniz Research Institute for Environmental Medicine (IUF) 120-hour Neural Progenitor Cell Migration Assay for Neuron Migration (NPC2b) (AID 2284300)
Outline: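 Neurons identified by TUBB3 immunostaining and Hoechst nuclei; migration distance measured automatically on fixed wells at 120 h, normalized to glia migration. Exposure spanned five days of differentiation in N2 medium, seven test concentrations.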

[12] = IUF_NPC3_neuronal_differentiation_120hr: Leibniz Research Institute for Environmental Medicine (IUF) 120-hour Neuronal Differentiation Assay (NPC3) (AID 2284301)
Outline: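 Primary human fetal neural progenitor spheres (GW 16-19, 0.3 mm) plated on poly-D-lysine/laminin in N2 medium, exposed from day 0 for 120 h with half-medium refresh at day 3. TUBB3+ cells as percent of Hoechst nuclei in migration area; DMSO baseline.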

[13] = IUF_NPC4_neurite_length_120hr: Leibniz Research Institute for Environmental Medicine (IUF) 120-hour Neuronal Morphology Assay for Neurite Length (NPC4) (AID 2284302)
Outline: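 Human fetal cortex (GW 16-19) neural progenitor spheres, 0.3 mm, were plated on poly-D-lysine/laminin in N2 differentiation medium and exposed from day 0 for 120 h, half-feeding at day 3. Mean TUBB3+ neurite length (µm) came from skeletonized images, relative to DMSO.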

[14] = IUF_NPC5_oligodendrocyte_differentiation_120hr: Leibniz Research Institute for Environmental Medicine (IUF) 120-hour Oligodendrocyte Differentiation Assay (NPC5) (AID 2284304; active means hit-call score of the fitted dose curve at least 0.9, where 1 is the maximum;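 further: primary human fetal neural progenitor spheres plated to migrate and differentiate; share of O4-positive cells among Hoechst nuclei found by CNN image analysis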)
Outline: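 Human primary NPC neurospheres migrating and differentiating on laminin for 120 h under continuous compound exposure (serial dilution, solvent control). Endpoint: percent O4+ oligodendrocytes among Hoechst nuclei, detected by CNN image analysis, with DMSO as negative control.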

[15] = IUF_NPC2-5_cytotoxicity_72hr: Cytotoxicity Assessment at 72 hours in the Leibniz Research Institute for Environmental Medicine (IUF) Neural Progenitor Cell Migration and Differentiation Assay for Cytotoxicity (NPC2-5) (AID 2284306; active means hit-call score of the fitted dose curve at least 0.9, where 1 is the maximum;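 further: LDH release into supernatant measured by resorufin fluorescence marking membrane damage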)
Outline: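 Human fetal (GW 16-19) neural progenitor spheres, 0.3 mm, plated on poly-D-lysine/laminin in N2 differentiation medium and exposed from day 0 to 7 concentrations plus solvent control (DMSO ≤0.1%). LDH-dependent resazurin-to-resorufin fluorescence in supernatant at 72 h.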

[16] = IUF_NPC2-5_cytotoxicity_120hr: Cytotoxicity Assessment at 120 hours in the Leibniz Research Institute for Environmental Medicine (IUF) Neural Progenitor Cell Migration and Differentiation Assay (NPC2-5) (AID 2284307; active means hit-call score of the fitted dose curve at least 0.9, where 1 is the maximum)
Outline: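 Fluorescence (RFU) from LDH-driven resazurin reduction in medium supernatants measured loss of membrane integrity after 120 h of compound exposure of differentiating primary human neural progenitor spheres on an extracellular matrix.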

[17] = IUF_NPC2-5_cell_number_120hr: Cell Number Assessment at 120 hours in the Leibniz Research Institute for Environmental Medicine (IUF) Neural Progenitor Cell Migration and Differentiation Assay (NPC2-5) (AID 2284308);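 further: count of Hoechst-stained nuclei in migration zone around plated human neural progenitor spheres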
Outline: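 Cell number is taken as all Hoechst-positive nuclei detected in the area into which cells migrate out of the sphere, scored at 120 h and referenced to DMSO solvent control, which was kept at no more than 0.1%.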

[18] = IUF_NPC4_neurite_area_120hr: Leibniz Research Institute for Environmental Medicine (IUF) 120-hour Neuronal Morphology Assay for Neurite Area (NPC4) (AID 2284305; active means hit-call score of the fitted dose curve at least 0.9, where 1 is the maximum)
Outline: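 Human fetal cortex-derived neural progenitor spheres (0.3 mm, GW 16-19) plated on poly-D-lysine/laminin in N2 differentiation medium and exposed from day 0 for 120 h across 7 concentrations plus solvent control. Neurite area is mean pixel area per TUBB3-positive neuron via skeletonization, analysed relative to DMSO.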

Measured: AC50

CCC(=O)OCc1ccccc1
inactive: [1] | [2] | KRT18 (gene 3875) | [3] | [4] | [5] | [6] | [7] | CD69, CD69 (gene 969)

COc1cc(C=O)ccc1OC(=O)C(C)C
inactive: [1] | [2] | KRT18 (gene 3875) | [3] | [4] | [5] | [6] | [7] | CD69, CD69 (gene 969)

CC(=O)[C@H]1CC[C@H]2[C@@H]3CC=C4C[C@@H](O)CC[C@]4(C)[C@H]3CC[C@]12C
inactive: [1] | [2] | KRT18 (gene 3875) | [3] | [4] | [5] | [6] | [7] | CD69, CD69 (gene 969)

OC[C@H]1O[C@H](O[C@]2(CCl)O[C@H](CCl)[C@@H](O)[C@@H]2O)[C@H](O)[C@@H](O)[C@H]1Cl
inactive: [1] | [2] | KRT18 (gene 3875) | [3] | [4] | [5] | [6] | [7] | CD69, CD69 (gene 969)

CN(C)C(=N)N=C(N)N
inactive: [8] | [9] | [10] | [11] | [12] | [13] | [14] | [15] | [16] | [17]

CC(=O)OCCC(C)CC(C)(C)C (stereo not given)
inactive: [1] | [2] | KRT18 (gene 3875) | [3] | [4] | [5] | [6] | [7] | CD69, CD69 (gene 969)

Nc1cc([N+](=O)[O-])ccc1O
inactive: [1] | [2] | KRT18 (gene 3875) | [3] | [4] | [5] | [6] | [7] | CD69, CD69 (gene 969)

NCCNCCN
inactive: [1] | [2] | KRT18 (gene 3875) | [3] | [4] | [5] | [6] | [7] | CD69, CD69 (gene 969)

C[C@H]1C[C@@H]2[C@H]([C@@H](O)C[C@@]3(C)[C@H]2CC[C@]3(O)C(=O)CO)[C@@]2(C)C=CC(=O)C=C12
inactive: [1] | [2] | KRT18 (gene 3875) | [3] | [4] | [5] | [6] | [7] | CD69, CD69 (gene 969)

CC[Si](OC(C)=O)(OC(C)=O)OC(C)=O
inactive: [1] | [2] | KRT18 (gene 3875) | [3] | [4] | [5] | [6] | [7] | CD69, CD69 (gene 969)
active: [3] 6.87 µM

N#Cc1ccc(CC(=NNC(=O)Nc2ccc(OC(F)(F)F)cc2)c2cccc(C(F)(F)F)c2)cc1
inactive: [8] | [9] | [10] | [11] | [12] | [13] | [18] | [15] | [16] | [17]
active: [14] 784 nM

OC1OC[C@@H](O)[C@H](O)[C@H]1O (stereo not given in full)
inactive: [1] | [2] | KRT18 (gene 3875) | [3] | [4] | [5] | [6] | [7] | CD69, CD69 (gene 969)

C=CCOC(=O)CCC1CCCCC1
inactive: [1] | [2] | KRT18 (gene 3875) | [3] | [4] | [5] | [6] | [7] | CD69, CD69 (gene 969)

Cc1cc(C2(c3cc(C)c(O)cc3C)OS(=O)(=O)c3ccccc32)c(C)cc1O
inactive: [1] | [2] | KRT18 (gene 3875) | [3] | [4] | [5] | [6] | [7] | CD69, CD69 (gene 969)

Reference: PubChem BioAssay (EPA / NIEHS)
